Reference: PubChem BioAssay
The source made the active and inactive calls. Unless noted, the rule behind the calls is not given here.

How the values were obtained:
[1] = tested on: XIP peptide (Xip251-270) binding; assay: XIP fragment 251-270 binding compounds – biochemical, small-molecule microarray, fluorescence 635/667 nm, 0.1 µg/mL protein, primary screen (AID 1182); conditions: fluorescent protein binding, 635 nm, higher = more signal, called active from +8 up or from −8 down
XIP peptide (Xip251-270) = assay: compounds binding XIP fragment 251-270 – biochemical, small-molecule microarray, fluorescence 635/667 nm, 0.5 µg/mL protein, primary screen (AID 1183); conditions: fluorescence 635 nm, higher = more signal
[2] = blood-stage malaria parasite viability loss – strain 3D7, DAPI fluorescence, 100 nL, primary screen (AID 1184);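 note: parasites grown inside human red blood cells in medium with human serum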; conditions: P. falciparum 3D7 growth, 3 d, higher = more signal
[3] = biological target: Homeobox protein Hox-A13 (Mus musculus) (UniProt Q62424); assay: disruptors of Hoxa13 oligonucleotide interaction – biochemical, fluorescence polarization, labeled oligonucleotide, primary screen (AID 1185); conditions: Hoxa13:DNA binding, 15 min, higher = more signal, called active from +8 up or from −8 down
Homeobox protein Hox-A13 (Mus musculus), sequence (Q62424 whole entry, looked up): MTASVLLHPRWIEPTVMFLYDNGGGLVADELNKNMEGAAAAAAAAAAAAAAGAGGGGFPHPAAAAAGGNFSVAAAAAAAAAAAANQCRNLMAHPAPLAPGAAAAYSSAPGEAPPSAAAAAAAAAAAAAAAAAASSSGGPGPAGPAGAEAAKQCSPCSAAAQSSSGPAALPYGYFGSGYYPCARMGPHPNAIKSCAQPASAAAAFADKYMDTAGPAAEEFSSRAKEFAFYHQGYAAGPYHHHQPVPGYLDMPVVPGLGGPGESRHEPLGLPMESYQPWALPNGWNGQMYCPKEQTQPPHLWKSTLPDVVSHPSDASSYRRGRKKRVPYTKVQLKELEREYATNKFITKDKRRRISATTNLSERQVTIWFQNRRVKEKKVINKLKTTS

[4] = blockers of DNA damage checkpoint Chk1 activation – imaging, HeLa, hydroxyurea, phospho-Chk1 antibody, percent positive cells, primary screen (AID 1186); conditions: hydroxyurea-induced phospho-Chk1 immunofluorescence imaging, higher = more signal
[5] = blockers of DNA damage checkpoint Chk1 activation – imaging, HeLa, hydroxyurea, phospho-Chk1 nuclear intensity, primary screen (AID 1187); conditions: hydroxyurea-induced phospho-Chk1 immunofluorescence imaging, higher = more signal

| SMILES | composite z-score [1] | composite z-score (XIP peptide (Xip251-270)) | z-score [2] | z-score [3] | z-score [4] | z-score [5] |
| --- | --- | --- | --- | --- | --- | --- |
| COc1ccc(C(=O)Nc2cccc(CN3C(=O)[C@@]4(O[C@@H](CC(=O)N5Cc6ccccc6C[C@H]5CO)[C@H]([Si](C)(C)c5ccc(OC)cc5)[C@H]4C)c4ccccc43)c2)cc1 | 1.44 (inactive) | 0.698 | -2.64 | -3.18 (inactive) | -0.0924 (inactive) | 0.071 (inactive) |
| COC(=O)[C@@]1(Cc2ccc(F)cc2)[C@H]2c3cc(C(=O)N4CCCC4)n(CCc4ccc(OC)c(Br)c4)c3C[C@H]2CN1C(=O)c1ccccc1 | -0.0505 (inactive) | 0.557 | -1.58 | -2.27 (inactive) | -1.03 (inactive) | -0.872 (inactive) |
| CCOC(=O)C[C@H]1[C@H](OC(=O)c2cc3ccccc3oc2=O)[C@@H](NC(=O)c2ccc3ccccc3c2)c2cc(OCCCO)ccc2N1C(=O)c1ccccc1 | 0.126 (inactive) | 0.218 | -2.17 | 0.287 (inactive) | 0.371 (inactive) | 0.632 (inactive) |
| [N-]=[N+]=Nc1ccccc1C[C@]1(C(=O)N2CCCCC2)N=C(c2ccc(OCCCO)cc2)O[C@H]1c1ccccc1N=[N+]=[N-] | 1.01 (inactive) | 0.659 | -2.34 | -1.63 (inactive) | -0.0268 (inactive) | 0.205 (inactive) |
| COc1cc(NN2C(C(O)c3ccccc3)C=CC3C(=O)N(c4ccccc4)C(=O)C32)cc(OC)c1OC (configuration not stated) | 0.396 (inactive) | 0.774 | -0.634 | -4.58 (inactive) | 0.124 (inactive) | -0.0995 (inactive) |
| Cn1c2c(c3ccccc31)C(=O)C1NC2C=CC1(C)C(=O)OCc1ccccc1 (configuration not stated) | -0.605 (inactive) | -0.416 | -0.502 | -3.9 (inactive) | -0.3 (inactive) | -0.512 (inactive) |
| CCCC[C@H]1OB(O)C[C@H]2C1=C(COc1ccccc1)C[C@H]1C(=O)N(Cc3ccccc3)C(=O)[C@H]12 | -0.0195 (inactive) | -0.0475 | 0.589 | -6.65 (inactive) | 0.0918 (inactive) | 0.206 (inactive) |
| Cc1ccc(N2C(=O)c3ccccc3[C@](C)(C(=O)NCCN3CCOCC3)[C@@H]2c2ccc(CO)cc2)nc1 | -0.772 (inactive) | 0.471 | -0.855 | -1.9 (inactive) | -0.217 (inactive) | -0.163 (inactive) |
| C=CCC(OC(C)=O)[C@@H]1[C@@H](N(Cc2cc3ccccc3o2)C(=O)c2cccc3ccccc23)c2cc(OCCCO)ccc2N1C(=O)Cc1ccc2ccccc2c1 (some centres not stated) | -0.0088 (inactive) | -0.102 | -1.73 | -1.02 (inactive) | -0.394 (inactive) | 0.15 (inactive) |
| CC(C)NC(=O)[C@@H]1c2ccccc2C(=O)N(C2CCCCC2)[C@H]1c1ccc(CO)cc1 | 0.457 (inactive) | 0.254 | -0.361 | -2.65 (inactive) | -0.0625 (inactive) | -0.237 (inactive) |
| O=c1cccc(-c2ccccc2)o1 | -0.724 (inactive) | 0.765 | 0.495 | -1.85 (inactive) | 0.403 (inactive) | 0.0838 (inactive) |
| COc1ccc([Si](C)(C)[C@@H]2[C@@H](CCO)O[C@]3(C(=O)N(Cc4ccccc4)c4ccc(N(C=O)c5ccccc5)cc43)[C@H]2C)cc1 | 0.581 (inactive) | 0.573 | -2.79 | -0.204 (inactive) | -1.32 (inactive) | -0.697 (inactive) |
| CCOC(=O)C[C@H]1[C@H](OC(=O)c2ccccc2-c2ccccc2)[C@@H](NC(=O)c2ccc(-c3ccccc3)cc2)c2cc(OCCCO)ccc2N1C(=O)c1ccccc1 | 0.788 (inactive) | 0.79 | -1.43 | -1.95 (inactive) | -0.189 (inactive) | 0.151 (inactive) |
| C=CC[C@@]1(C(N)=O)N=C(c2ccc(OCCCO)cc2)O[C@@H]1c1ccccc1N=[N+]=[N-] | 0.868 (inactive) | 0.231 | -1.73 | -6.09 (inactive) | -0.0626 (inactive) | 0.0164 (inactive) |
| COC(=O)c1c(CC[C@@H](CO)NC(=O)Nc2ncn[nH]2)oc(C(=O)Cc2ccccc2)c1C(=O)OC | 0.782 (inactive) | 0.883 | 0.654 | -2.98 (inactive) | 0.498 (inactive) | -0.15 (inactive) |
| COC(=O)[C@@]1(Cc2ccc(OC)cc2)[C@H]2c3cc(C(=O)N4CCCC4)n(C[C@H](O)CO)c3C[C@H]2CN1C(=O)c1ccccc1 | 0.883 (inactive) | -0.197 | -1.17 | -5.13 (inactive) | 0.0578 (inactive) | -0.0868 (inactive) |
| O=C1C[C@@](C(=O)O)(c2ccc([N+](=O)[O-])cc2)[C@@H](c2ccc(CO)cc2I)N1C1CCCCC1 | -0.183 (inactive) | 0.553 | -2.01 | -6.2 (inactive) | -0.195 (inactive) | 0.201 (inactive) |
